How the values were obtained:
Assay in all cases: log2 ratio of Biotin-Ahx-Ub-VS probe labelling (fragment/DMSO); higher = less target engagement (more negative = stronger competition), active = hit call of the paper (q ≤ 0.05, log2 ratio ≤ -1)
Details in all cases: compound concentration: 200 uM; treatment time: 3 h
USP34 = USP34 (UniProt Q70CQ2)
In short: (§1)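 Each value is an average log2 ratio of fragment to vehicle, tested by unpaired t-test. The underlying Spectronaut label-free quantities were global-median-normalised, and only proteins with ≥2 unique peptides were included. Triplicate HEK293T lysate samples (495 µg) were exposed to fragment at 200 µM or vehicle for 3 h, then to Biotin-Ahx-Ub-VS at 0.5 µM final for 1 h, before NeutrAvidin enrichment of labelled DUBs, LysC and trypsin digestion, and diaPASEF LC-MS/MS.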

USP36 = target: T1, USP36 (UniProt Q9P275)
T1 sequence (whole entry): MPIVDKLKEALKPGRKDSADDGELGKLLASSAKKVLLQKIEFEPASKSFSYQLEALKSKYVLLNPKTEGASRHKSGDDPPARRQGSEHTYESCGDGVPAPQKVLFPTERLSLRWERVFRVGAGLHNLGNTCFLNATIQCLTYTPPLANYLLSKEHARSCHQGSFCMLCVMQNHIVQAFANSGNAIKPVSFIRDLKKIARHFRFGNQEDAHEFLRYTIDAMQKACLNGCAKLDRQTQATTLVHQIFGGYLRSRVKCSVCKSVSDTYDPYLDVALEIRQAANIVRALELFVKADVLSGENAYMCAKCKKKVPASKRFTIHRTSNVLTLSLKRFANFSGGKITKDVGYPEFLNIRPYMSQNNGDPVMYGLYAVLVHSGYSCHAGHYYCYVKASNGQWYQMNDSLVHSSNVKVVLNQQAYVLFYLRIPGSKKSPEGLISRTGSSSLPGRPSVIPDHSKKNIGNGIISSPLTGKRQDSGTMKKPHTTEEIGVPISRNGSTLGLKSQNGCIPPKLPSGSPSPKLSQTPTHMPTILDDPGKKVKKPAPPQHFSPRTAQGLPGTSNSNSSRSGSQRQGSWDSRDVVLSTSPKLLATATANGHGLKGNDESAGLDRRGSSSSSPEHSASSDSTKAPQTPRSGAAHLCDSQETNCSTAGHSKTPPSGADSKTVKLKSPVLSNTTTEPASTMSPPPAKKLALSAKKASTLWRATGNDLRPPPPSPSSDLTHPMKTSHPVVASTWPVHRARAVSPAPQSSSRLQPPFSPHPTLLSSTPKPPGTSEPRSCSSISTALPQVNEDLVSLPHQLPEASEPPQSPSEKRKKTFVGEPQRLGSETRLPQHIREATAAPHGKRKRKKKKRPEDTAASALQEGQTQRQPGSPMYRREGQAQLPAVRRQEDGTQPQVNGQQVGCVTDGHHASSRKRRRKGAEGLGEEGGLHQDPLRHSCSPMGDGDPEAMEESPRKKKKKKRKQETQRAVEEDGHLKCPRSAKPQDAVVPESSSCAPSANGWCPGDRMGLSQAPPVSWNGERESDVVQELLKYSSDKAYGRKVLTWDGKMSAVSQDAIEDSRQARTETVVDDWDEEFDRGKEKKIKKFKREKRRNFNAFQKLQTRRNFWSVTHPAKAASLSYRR
In short: as §1

USP38 = target: T2, USP38 (UniProt Q8NB14)
T2 sequence (whole entry): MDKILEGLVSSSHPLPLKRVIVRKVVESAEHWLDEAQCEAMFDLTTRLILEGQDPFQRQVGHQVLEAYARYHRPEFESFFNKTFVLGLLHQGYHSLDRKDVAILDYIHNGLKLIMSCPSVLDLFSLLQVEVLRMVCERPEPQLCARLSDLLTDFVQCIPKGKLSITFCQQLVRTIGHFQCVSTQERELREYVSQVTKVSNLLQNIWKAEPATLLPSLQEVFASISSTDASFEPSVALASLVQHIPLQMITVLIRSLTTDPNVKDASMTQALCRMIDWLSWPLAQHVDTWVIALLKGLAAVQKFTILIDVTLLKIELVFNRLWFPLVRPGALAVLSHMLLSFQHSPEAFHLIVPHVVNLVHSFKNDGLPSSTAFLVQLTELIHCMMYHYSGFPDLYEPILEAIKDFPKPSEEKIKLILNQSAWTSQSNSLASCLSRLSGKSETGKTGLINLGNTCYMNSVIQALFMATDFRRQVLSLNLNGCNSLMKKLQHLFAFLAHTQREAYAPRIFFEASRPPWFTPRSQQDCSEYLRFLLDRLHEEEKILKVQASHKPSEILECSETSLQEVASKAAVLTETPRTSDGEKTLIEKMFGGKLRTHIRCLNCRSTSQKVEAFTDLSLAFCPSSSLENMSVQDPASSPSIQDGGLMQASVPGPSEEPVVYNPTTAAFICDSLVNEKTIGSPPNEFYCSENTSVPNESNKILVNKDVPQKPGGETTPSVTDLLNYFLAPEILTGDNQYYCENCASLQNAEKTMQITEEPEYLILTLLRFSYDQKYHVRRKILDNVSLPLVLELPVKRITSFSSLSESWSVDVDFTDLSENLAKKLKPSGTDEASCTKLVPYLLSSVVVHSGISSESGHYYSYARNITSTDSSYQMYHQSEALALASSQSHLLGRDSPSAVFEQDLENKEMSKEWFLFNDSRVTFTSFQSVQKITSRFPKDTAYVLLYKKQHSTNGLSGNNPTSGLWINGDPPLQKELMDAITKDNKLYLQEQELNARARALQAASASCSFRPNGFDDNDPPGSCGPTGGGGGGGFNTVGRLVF
In short: as §1

USP39 = target: T3, USP39 (UniProt Q53GS9)
T3 sequence (whole entry): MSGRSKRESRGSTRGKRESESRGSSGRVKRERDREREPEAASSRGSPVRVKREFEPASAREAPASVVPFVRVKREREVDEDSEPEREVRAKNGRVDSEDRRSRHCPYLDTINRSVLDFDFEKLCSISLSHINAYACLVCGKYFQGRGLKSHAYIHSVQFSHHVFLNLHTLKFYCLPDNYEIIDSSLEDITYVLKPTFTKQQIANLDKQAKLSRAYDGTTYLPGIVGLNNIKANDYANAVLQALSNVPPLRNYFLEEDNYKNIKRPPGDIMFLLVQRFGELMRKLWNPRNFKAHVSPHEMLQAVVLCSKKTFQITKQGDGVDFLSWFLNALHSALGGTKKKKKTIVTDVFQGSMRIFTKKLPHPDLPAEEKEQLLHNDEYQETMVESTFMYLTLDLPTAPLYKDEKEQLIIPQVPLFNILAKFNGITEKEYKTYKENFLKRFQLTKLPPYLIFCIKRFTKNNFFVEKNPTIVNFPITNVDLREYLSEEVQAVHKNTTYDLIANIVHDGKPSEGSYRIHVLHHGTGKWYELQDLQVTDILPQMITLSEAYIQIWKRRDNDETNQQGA
In short: as §1

USP4 = target: T4, USP4 (UniProt Q13107)
T4 sequence (whole entry): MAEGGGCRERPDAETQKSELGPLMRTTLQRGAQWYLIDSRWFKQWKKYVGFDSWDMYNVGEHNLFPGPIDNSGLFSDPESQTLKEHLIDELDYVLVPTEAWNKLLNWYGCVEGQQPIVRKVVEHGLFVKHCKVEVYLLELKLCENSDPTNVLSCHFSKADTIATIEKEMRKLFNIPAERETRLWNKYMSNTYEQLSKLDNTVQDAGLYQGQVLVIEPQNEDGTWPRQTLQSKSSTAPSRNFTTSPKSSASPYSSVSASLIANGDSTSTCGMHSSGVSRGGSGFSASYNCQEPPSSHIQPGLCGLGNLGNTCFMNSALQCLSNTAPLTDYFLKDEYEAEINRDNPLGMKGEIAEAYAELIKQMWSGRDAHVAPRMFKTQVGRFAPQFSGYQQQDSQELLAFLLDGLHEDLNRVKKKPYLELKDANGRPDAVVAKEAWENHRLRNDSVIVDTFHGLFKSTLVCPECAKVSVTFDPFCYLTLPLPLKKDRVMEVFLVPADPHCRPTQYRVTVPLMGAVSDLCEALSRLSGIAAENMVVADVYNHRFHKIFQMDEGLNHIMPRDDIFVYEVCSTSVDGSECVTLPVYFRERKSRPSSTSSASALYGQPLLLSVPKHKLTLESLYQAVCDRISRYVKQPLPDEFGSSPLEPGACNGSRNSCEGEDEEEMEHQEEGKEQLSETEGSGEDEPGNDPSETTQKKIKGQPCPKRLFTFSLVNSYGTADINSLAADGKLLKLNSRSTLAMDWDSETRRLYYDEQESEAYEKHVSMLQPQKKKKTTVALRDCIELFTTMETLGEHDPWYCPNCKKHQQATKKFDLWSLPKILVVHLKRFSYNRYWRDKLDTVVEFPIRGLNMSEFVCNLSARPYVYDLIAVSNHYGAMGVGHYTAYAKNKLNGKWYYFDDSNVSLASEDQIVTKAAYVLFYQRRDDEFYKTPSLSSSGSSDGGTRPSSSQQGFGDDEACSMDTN
In short: as §1

Measured: log2 ratio of Biotin-Ahx-Ub-VS probe labelling

Chain of USP34 (Q70CQ2 whole entry, the tested form may be a part): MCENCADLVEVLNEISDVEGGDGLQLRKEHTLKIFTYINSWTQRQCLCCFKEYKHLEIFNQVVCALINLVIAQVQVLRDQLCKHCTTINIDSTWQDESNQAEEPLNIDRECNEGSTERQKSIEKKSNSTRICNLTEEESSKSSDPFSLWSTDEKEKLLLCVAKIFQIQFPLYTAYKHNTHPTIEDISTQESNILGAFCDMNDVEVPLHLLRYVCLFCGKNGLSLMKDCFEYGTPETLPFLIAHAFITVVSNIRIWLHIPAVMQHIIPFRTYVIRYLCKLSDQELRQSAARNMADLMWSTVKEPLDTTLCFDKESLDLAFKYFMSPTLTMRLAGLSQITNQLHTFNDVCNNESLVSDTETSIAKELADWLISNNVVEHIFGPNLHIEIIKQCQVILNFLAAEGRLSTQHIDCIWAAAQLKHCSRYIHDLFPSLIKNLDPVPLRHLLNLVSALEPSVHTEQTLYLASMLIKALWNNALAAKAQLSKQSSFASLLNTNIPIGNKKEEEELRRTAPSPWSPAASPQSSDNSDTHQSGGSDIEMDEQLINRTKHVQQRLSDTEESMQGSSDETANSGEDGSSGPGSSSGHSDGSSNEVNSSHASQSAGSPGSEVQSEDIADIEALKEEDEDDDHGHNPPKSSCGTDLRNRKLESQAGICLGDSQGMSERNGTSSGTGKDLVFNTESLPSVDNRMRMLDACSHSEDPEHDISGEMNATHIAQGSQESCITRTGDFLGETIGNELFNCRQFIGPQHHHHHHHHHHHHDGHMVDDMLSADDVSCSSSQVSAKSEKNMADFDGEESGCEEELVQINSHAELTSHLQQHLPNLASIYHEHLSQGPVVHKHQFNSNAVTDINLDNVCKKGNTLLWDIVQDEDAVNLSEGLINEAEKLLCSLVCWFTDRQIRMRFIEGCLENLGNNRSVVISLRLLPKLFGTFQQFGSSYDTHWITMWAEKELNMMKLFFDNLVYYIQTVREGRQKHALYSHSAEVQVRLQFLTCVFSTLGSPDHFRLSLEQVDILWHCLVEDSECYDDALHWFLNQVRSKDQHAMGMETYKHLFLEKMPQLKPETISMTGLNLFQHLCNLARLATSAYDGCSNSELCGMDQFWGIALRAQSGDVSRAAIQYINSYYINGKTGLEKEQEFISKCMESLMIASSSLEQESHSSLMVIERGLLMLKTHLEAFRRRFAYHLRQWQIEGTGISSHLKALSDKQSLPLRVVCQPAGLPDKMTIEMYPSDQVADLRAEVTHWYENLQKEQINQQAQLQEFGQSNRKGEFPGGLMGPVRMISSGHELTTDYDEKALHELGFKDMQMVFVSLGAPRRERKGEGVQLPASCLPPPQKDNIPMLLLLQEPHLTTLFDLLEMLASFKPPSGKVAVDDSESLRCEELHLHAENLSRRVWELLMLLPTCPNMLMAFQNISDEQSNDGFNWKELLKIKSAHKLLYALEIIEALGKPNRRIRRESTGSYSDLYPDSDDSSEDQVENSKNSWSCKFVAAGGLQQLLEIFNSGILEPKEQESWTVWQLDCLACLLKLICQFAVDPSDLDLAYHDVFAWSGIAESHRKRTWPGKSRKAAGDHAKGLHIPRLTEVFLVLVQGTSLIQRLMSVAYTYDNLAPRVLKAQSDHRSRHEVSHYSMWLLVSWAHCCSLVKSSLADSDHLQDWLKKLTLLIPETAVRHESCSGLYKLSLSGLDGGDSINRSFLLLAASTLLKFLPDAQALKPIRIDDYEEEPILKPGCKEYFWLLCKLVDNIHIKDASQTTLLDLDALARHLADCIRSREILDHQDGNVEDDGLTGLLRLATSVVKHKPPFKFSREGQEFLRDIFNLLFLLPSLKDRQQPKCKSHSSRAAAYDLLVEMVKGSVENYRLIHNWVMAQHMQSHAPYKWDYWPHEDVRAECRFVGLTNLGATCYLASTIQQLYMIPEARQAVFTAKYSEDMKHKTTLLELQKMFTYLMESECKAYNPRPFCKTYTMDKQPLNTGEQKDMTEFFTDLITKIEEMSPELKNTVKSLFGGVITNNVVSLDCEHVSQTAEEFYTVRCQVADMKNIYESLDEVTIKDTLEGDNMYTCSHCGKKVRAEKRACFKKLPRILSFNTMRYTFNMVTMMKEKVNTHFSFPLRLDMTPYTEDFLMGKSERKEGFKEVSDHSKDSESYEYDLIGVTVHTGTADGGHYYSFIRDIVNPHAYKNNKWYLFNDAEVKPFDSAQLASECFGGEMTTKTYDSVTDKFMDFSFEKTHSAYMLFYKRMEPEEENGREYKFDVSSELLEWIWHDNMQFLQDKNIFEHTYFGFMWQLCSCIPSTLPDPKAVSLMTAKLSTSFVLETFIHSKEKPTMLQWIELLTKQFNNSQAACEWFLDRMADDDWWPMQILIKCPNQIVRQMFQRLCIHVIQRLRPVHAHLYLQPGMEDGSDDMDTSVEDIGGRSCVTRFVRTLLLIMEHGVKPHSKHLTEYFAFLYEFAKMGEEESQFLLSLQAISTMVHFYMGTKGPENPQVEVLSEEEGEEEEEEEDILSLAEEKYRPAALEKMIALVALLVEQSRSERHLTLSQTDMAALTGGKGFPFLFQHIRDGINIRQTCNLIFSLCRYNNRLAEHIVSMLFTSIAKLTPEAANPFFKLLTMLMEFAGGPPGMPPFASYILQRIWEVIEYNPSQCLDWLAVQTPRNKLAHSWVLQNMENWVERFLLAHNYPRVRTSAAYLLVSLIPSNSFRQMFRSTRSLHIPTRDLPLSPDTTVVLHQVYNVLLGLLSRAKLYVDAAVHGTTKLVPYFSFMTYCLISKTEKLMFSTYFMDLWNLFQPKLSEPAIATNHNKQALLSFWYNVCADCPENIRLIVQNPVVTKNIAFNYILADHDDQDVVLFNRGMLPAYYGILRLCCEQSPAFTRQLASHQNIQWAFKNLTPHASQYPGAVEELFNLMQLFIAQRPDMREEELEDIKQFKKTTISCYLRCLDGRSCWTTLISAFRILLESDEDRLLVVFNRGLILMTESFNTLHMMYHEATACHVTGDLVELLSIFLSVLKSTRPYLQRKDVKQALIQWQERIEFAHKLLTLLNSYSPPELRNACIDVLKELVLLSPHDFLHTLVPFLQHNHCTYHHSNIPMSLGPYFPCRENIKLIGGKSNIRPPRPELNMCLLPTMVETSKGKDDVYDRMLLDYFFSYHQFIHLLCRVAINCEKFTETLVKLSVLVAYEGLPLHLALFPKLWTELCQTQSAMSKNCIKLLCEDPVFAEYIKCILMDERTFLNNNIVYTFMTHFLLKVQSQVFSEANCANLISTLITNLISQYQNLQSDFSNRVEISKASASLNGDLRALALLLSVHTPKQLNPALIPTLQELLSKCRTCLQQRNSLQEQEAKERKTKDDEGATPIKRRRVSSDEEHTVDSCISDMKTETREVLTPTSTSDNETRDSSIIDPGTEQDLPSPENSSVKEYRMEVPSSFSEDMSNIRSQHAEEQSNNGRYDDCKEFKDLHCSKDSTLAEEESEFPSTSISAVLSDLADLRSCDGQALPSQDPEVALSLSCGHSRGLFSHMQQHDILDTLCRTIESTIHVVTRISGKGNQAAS

C[C@H]1CN(C(=O)CCl)CCN1C(=O)c1cnn(C)c1.Cl
inactive: USP34 -0.052 | USP36 -0.171 | USP38 -0.0453 | USP39 0.0473 | USP4 -0.115

Source: the supplement of paper PMC11732987, “Enantioselective OTUD7B fragment discovery through chemoproteomics screening and high-throughput optimisation” (Communications Chemistry, 2025)
